The record followed here is PubChem BioAssay (NCATS).

Inconclusive results are not listed. The source made the active and inactive calls. Calls follow the shape of the dose curve; as a rule, active = well fitted curve in the direction sought with a large enough effect; inconclusive = small, poorly fitted or top-dose-only effect, or another doubt; inactive = no such curve, though single readings can be large; an effect the other way counts as inactive or inconclusive.

Experiment [1] can be described thus: MultiTox-Fluor Cytotoxicity Assay - LYMP1-001 - Dead Cells (AID 946). The essentials:
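Cytotoxicity as increased dead-cell protease fluorescence (bis-AAF-R110, 485/520 nm), read 60 min after MultiTox-Fluor reagent. Human lymphoblastoid line exposed 16 h; Hill-fitted AC50, with DMSO as 0% and 15 uM tetraoctylammonium bromide as 100%.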

Experiment [2] is described as follows: Cell Viability - LYMP1-002 - Assay at 16 hr (AID 948). The essentials: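 Acute cytotoxicity is scored as a concentration-dependent fall in intracellular ATP in a human lymphoblastoid line (LYMP1-002) after 16 hr compound exposure at 37 C, measured by luciferase luminescence.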
Experiment [3] is described as follows: MultiTox-Fluor Cytotoxicity Assay - LYMP1-002 - Dead Cells (AID 960). Also: nearly all actives have a fitted effect of over 60% in size. The essentials:
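Cells were plated, rested 5 hr, then treated with compound dilution series for 16 hr at 37 C. After adding substrate reagent and 60 min at room temperature, dead-cell protease fluorescence gave concentration-response curves fitted by the Hill equation.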

Experiment [4] is described as follows: MultiTox-Fluor Cytotoxicity Assay - LYMP1-003 - Dead Cells (AID 961). Also: nearly all actives have a fitted effect of over 70% in size. Also: potency is read from the fitted curve at half-maximal effect. The essentials:
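Dead-cell protease release, detected as bis-AAF-R110 fluorescence at 485/520 nm, was measured in LYMP1-003 cells after 16 h compound treatment at 37 C. AC50 values came from Hill-modeled qHTS curves normalized to DMSO (0%) and 15 uM tetraoctylammonium bromide (100%).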

Experiment [5] is described as follows: MultiTox-Fluor Cytotoxicity Assay - LYMP1-003 - Live Cells (AID 962).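 Also: cells exposed to compound for 16 hours at 37 °C.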 Also: potency is read from the fitted curve at half-maximal effect. The essentials: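 Acute cytotoxicity is scored as a drop in live-cell protease activity in human lymphoblastoid LYMP1-003 cells after 16 hr compound exposure at 37 C. AC50 values come from Hill-equation modelling of concentration-response data.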
The nature of experiment [6]: Cell Viability - LYMP1-003 - Assay at 24 hr (AID 963). Also: potency is read from the fitted curve at half-maximal effect. The essentials:
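Cytotoxicity is scored as a concentration-dependent fall in ATP-linked luciferase signal in human lymphoblastoid LYMP1-003 cells treated 24 hr at 37 C in complete culture medium.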

A short description of experiment [7]: Cell Viability - LYMP1-003 - Assay at 40 hr (AID 964). Also: nearly all actives have a fitted effect of over 60% in size. Also: potency is read from the fitted curve at half-maximal effect. The essentials:
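Luminescent ATP signal (CellTiter-Glo) served as the viability read-out after 40 hr compound treatment of human lymphoblastoid LYMP1-003 cells at 37 C. Decreases in ATP were fitted with the Hill equation to give AC50.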

A short description of experiment [8]: Cell Viability - LYMP2-003 (AID 965).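 Also: cells exposed to compounds for 24 h before reading; nearly all actives have a fitted effect of over 50% in size.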 Also: potency is read from the fitted curve at half-maximal effect. The essentials:
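Acute cytotoxicity is scored as a concentration-dependent drop in intracellular ATP, measured by luciferase luminescence in human lymphoblastoid cells treated for 24 hours at 37 C. AC50 values derive from Hill-equation modelling.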

Experiment [9] can be described thus: Cell Viability - LYMP2-009 (AID 968). Also: nearly all actives have a fitted effect of over 55% in size. Also: potency is read from the fitted curve at half-maximal effect.
A short description of experiment [10]: Cell Viability - LYMP2-011 (AID 969). Also: nearly all actives have a fitted effect of over 60% in size. Also: potency is read from the fitted curve at half-maximal effect. The essentials: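 In this qHTS cytotoxicity format, compounds are tested across concentrations on human lymphoblastoid cells in complete medium for 24 hours at 37 C. Viability is taken as cellular ATP measured by luciferase luminescence.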
Experiment [11] can be described thus: Cell Viability - LYMP2-013 (AID 970). Also: nearly all actives have a fitted effect of over 55% in size. Also: potency is read from the fitted curve at half-maximal effect. The method in brief: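 Cytotoxicity is scored as a concentration-dependent drop in intracellular ATP in human lymphoblastoid cells after 24 hr compound exposure at 37 C. ATP is quantified by luciferase luminescence, and AC50 values come from Hill-equation modeling.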
A short description of experiment [12]: Cell Viability - LYMP2-015 (AID 971). Also: nearly all actives have a fitted effect of over 55% in size. Also: potency is read from the fitted curve at half-maximal effect. The method in brief:
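Cells are seeded at 2500 per well and incubated 5 hr at 37 C. Compounds are added across a concentration series for 24 hr at 37 C. CellTiter-Glo is added, and luminescence is read after 30 min at room temperature.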

A short description of experiment [13]: Cell Viability - LYMP2-017 (AID 972). Also: nearly all actives have a fitted effect of over 55% in size. Also: potency is read from the fitted curve at half-maximal effect. The method in brief: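 Cytotoxicity is scored as a concentration-dependent drop in cellular ATP in a human lymphoblastoid line after 24 hr treatment at 37 C. Values are AC50s from Hill-equation modelling.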
A short description of experiment [14]: Cell Viability - LYMP2-019 (AID 973). Also: nearly all actives have a fitted effect of over 55% in size. Also: potency is read from the fitted curve at half-maximal effect. The method in brief: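 Cytotoxicity is scored as a concentration-dependent drop in cellular ATP after cells (2500/well) receive compound for 24 hr at 37 C. Tetraoctylammonium bromide serves as positive control.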
The nature of experiment [15]: Cell Viability - LYMP2-021 (AID 974). The essentials:
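Loss of cellular ATP, measured with a luciferase-based CellTiter-Glo readout, serves as the toxicity signal in human lymphoblastoid cells treated for 24 hours at 37 C. Potency is reported as AC50 from a standard Hill model.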

A short description of experiment [16]: Cell Viability - LYMP2-023 (AID 975). Also: nearly all actives have a fitted effect of over 55% in size. Also: potency is read from the fitted curve at half-maximal effect. The essentials:
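Steps: seed 2500 human lymphoblastoid cells per well, incubate 5 hr at 37 C, add compound for 24 hr at 37 C, add CellTiter-Glo, hold 30 min at room temperature, read luminescence. AC50 derived by Hill modelling.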

A short description of experiment [17]: MultiTox-Fluor Cytotoxicity Assay - LYMP1-002 - Live Cells (AID 955).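 Also: cells exposed to compound for 16 hours.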 The essentials:
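Cells were seeded at 2500 per well and incubated 5 hr. Compounds were then added for 16 hr at 37 C, followed by MultiTox-Fluor reagent for 60 min at room temperature and fluorescence reading of viable-cell protease signal.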

A short description of experiment [18]: Cell Viability - LYMP2-004 (AID 966). Also: nearly all actives have a fitted effect of over 65% in size. Also: potency is read from the fitted curve at half-maximal effect. The method in brief: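 qHTS cytotoxicity: human lymphoblastoid line, 24 hr compound treatment, 37 C, complete medium. Viability read as cellular ATP via luciferase luminescence; tetraoctylammonium bromide served as positive control.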
A short description of experiment [19]: Cell Viability - LYMP2-005 (AID 967). Also: series mostly up to about 92 µM. The method in brief: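 qHTS viability screen in LYMP2-005 cells: 24 h at 37 C with compound, ATP luminescence via CellTiter-Glo, AC50 from Hill curves.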
The nature of experiment [20]: MultiTox-Fluor Cytotoxicity Assay - LYMP1-001 - Live Cells (AID 947).

`O=C(O)CCSSCCC(=O)O`: the call in experiment [1], in experiment [2] and in experiment [3] was inactive. Further, the Potency entry in experiment [4], in [5], in experiment [6], in [7], in [8] and in [9] was “inactive” each time. The Potency entry in [10], in experiment [11], in [12], in [13], in experiment [14] and in experiment [15] was “inactive” in each case. The Potency result in experiment [16] was “inactive”.

`CCCCC(CC)COC(=O)CCCCC(=O)OCC(CC)CCCC` (configuration not stated): the result in experiment [1], in experiment [2], in experiment [17], in experiment [3] and in experiment [19] was inactive. For the same compound, the Potency entry in experiment [4], in experiment [5], in experiment [7], in [8], in experiment [18] and in [9] was “inactive” each time. Besides, the Potency result in [10], in experiment [11], in experiment [12], in experiment [13], in [14] and in [16] was “inactive” each time.

Consider `c1ccc2n[nH]nc2c1`, for which the compound was called inactive in [1], in experiment [2], in [17] and in experiment [19]. The Potency result in experiment [4], in [5], in experiment [6], in experiment [7], in experiment [8] and in [18] was “inactive” each time. The Potency entry in experiment [9], in [10], in experiment [11], in experiment [12], in experiment [13] and in [14] was “inactive” in each case. The Potency result in experiment [15] and in [16] was “inactive” in each case.

As for `Cc1ccc2c(c1[N+](=O)[O-])C(=O)c1ccccc1C2=O`, the compound was classed as inactive in [1], in [2], in experiment [17], in experiment [3] and in experiment [19]. Also, the Potency entry in [4], in experiment [5], in [6], in [7], in experiment [18] and in [10] was “inactive” in each case. The Potency entry in [11], in [12], in [13], in experiment [14] and in [15] was “inactive” throughout.

For the compound `CCC(C)O` (configuration not stated), the compound was called inactive in experiment [1], in experiment [2], in experiment [3] and in experiment [19]. The Potency result in experiment [4], in [5], in experiment [6], in experiment [7], in experiment [8] and in [9] was “inactive” in each case. The Potency entry in experiment [11], in experiment [12], in experiment [13], in experiment [14], in experiment [15] and in experiment [16] was “inactive” each time.

In the case of `O=C(O)c1cc(Cl)cc(Cl)c1`, the result in experiment [20], in [2], in [17] and in [3] was inactive. For the same compound, the Potency result in [4], in experiment [5], in [6], in experiment [7], in [8] and in [18] was “inactive” in each case. In addition, the Potency result in experiment [9], in experiment [10], in [11], in [12], in experiment [13] and in experiment [14] was “inactive” throughout. Also, the Potency result in experiment [15] and in experiment [16] was “inactive” throughout.

As to `CCC(=O)/C=C/C1C(C)=CCCC1(C)C` (configuration not stated), the call in experiment [2], in experiment [17], in [3] and in experiment [19] was inactive. Also, the Potency entry in [4], in experiment [5], in [7], in experiment [8], in experiment [18] and in [9] was “inactive” in each case. For the same compound, the Potency entry in experiment [10], in experiment [11], in experiment [12], in [13], in experiment [15] and in experiment [16] was “inactive” in each case.

On to `Nc1ccccc1[N+](=O)[O-]`, for which the call in [20], in [2], in experiment [17], in [3] and in [19] was inactive. Further, the Potency entry in [4], in experiment [5], in experiment [6], in experiment [7], in [8] and in [9] was “inactive” throughout. Moreover, the Potency entry in experiment [10], in [11], in experiment [12], in [13], in experiment [14] and in experiment [15] was “inactive” each time. The Potency result in experiment [16] is “inactive”.

Turning to `CC1=C(/C=C/C(C)=C/C=C/C(C)=C\C=O)C(C)(C)CCC1`, the Potency was 31.6 µM (active) in [4]; 50.1 µM (active) in experiment [5]; 63.1 µM (active) in experiment [6]; 50.1 µM (active) in [7]; 39.8 µM (active) in experiment [8]; 31.6 µM (active) in experiment [18]. Further, the Potency in experiment [9] is 50.1 µM (active); in experiment [10], 50.1 µM (active); in [11] it was 50.1 µM (active); in [12] it was 39.8 µM (active); in [13], 50.1 µM (active); in experiment [14] it was 50.1 µM (active). For the same compound, the Potency in [16] is 50.1 µM (active).

Turning to `CCCCCO`, the call in experiment [20], in experiment [2], in [17], in experiment [3] and in experiment [19] was inactive. Further, the Potency entry in experiment [4], in [5], in [6], in experiment [7], in experiment [8] and in experiment [18] was “inactive” throughout. Besides, the Potency result in experiment [9], in experiment [11], in experiment [12], in experiment [13], in [14] and in experiment [15] was “inactive” throughout.

Consider `COC(=O)CC#N`, for which the call in experiment [20], in experiment [2], in experiment [17], in experiment [3] and in experiment [19] was inactive. In addition, the Potency result in [4], in experiment [5], in experiment [6], in [7], in experiment [8] and in experiment [9] was “inactive” throughout. In addition, the Potency entry in experiment [10], in experiment [12], in experiment [13], in [14], in [15] and in experiment [16] was “inactive” throughout.
